{"source": "PubChem BioAssay (NCATS)", "note": "Inconclusive results are not listed. Calls of active or inactive are those of the source. Calls follow the shape of the dose curve; as a rule, active = well fitted inhibition curve with a large enough effect; inconclusive = small, poorly fitted or top-dose-only effect; inactive = flat fitted curve, though single readings scatter. % is scaled to controls: 0 for no effect and ±100 for the full control effect."}
{"test": "Primary qHTS for inhibitors of nuclear receptor binding SET domain protein 2 (NSD2) in an isogenic RCH-ACV NSD2 p.E1099K mutant (9B) (AID 1645876); also: nearly all actives have a fitted effect of over 70% in size", "conditions": "RCH-ACV NSD2 E1099K (9B) viability, CellTiter-Glo, 72 h; series mostly up to 44.9 µM; activity change, negative = viability loss: at the top concentration"}
{"smiles": "COC1=CC(=O)C[C@@H](C)[C@]12Oc1cc(OC)cc(OC)c1C2=O", "outcome": "inactive"}
{"smiles": "C=C[C@H]1[C@H](O[C@@H]2O[C@H](CO)[C@@H](O)[C@H](O)[C@H]2O)OC=C2C(=O)OCC[C@]21O", "activity change, negative = viability loss": "-15% (inactive)"}
{"smiles": "COc1cc(CC(COC2OC(CO)C(O)C(O)C2O)c2cc(/C=C/CO)cc(OC)c2O)ccc1O", "note": "(configuration not stated)", "outcome": "inactive [at 17.3 µM]"}
{"smiles": "C/C=C/C1=CC2=CC(=O)C(C)(O)C(OC(=O)c3c(C)cc(O)cc3O)C2CO1", "note": "(configuration not stated)", "activity change, negative = viability loss": "-21.5% (inactive)"}
{"smiles": "CC1=C2C(=O)O[C@@H](c3ccoc3)[C@]2(C)CCC1", "Potency": "inactive"}
{"smiles": "CC(=O)OC[C@]1(O)[C@H]2[C@H](OC(=O)CC(C)C)OC=C(CO[C@@H]3O[C@H](CO)[C@@H](O)[C@H](O)[C@H]3O)[C@H]2C[C@@H]1O", "activity change, negative = viability loss": "-18.3% [at 17.3 µM] (inactive)"}
{"smiles": "CC(C)=CCc1ccc(Oc2c(O)cc(C)cc2CO)c(C(=O)O)c1O", "activity change, negative = viability loss": "0.396% (inactive)"}
{"smiles": "C=C(C)[C@@H]1CC[C@](C)(O)[C@@H](OC(=O)c2ccccc2)C1", "activity change, negative = viability loss": "-30.6% (inactive)"}
{"smiles": "CCOC(=O)N1CCC(NCCNC(=O)c2ccccc2C)CC1", "outcome": "inactive"}
{"smiles": "CC(C)(C)NCc1cc(Nc2ccnc3cc(Cl)ccc23)c2c(c1O)CCCC2", "activity change, negative = viability loss": "-8.87% [at 0.588 µM] (inactive)"}
{"smiles": "CC(C)(O)C1=CCC23COC(C2)C(O)(C(=O)O)CCC13", "note": "(configuration not stated)", "outcome": "inactive"}
{"smiles": "CC1CCCC2OC2C(=O)c2c(O)cc(O)cc2CC(=O)O1", "note": "(configuration not stated)", "activity change, negative = viability loss": "-20.5% (inactive)"}
{"smiles": "Cc1cn2c(N)c(Cl)cc(C(=O)NCC3CCN(CC(C)C)CC3)c2n1", "activity change, negative = viability loss": "-22.5% (inactive)"}
{"smiles": "COc1c(C(CC(C)C)OC(C)=O)ccc(Oc2c(O)cc(C)cc2/C=C/C(C)=O)c1C(=O)O", "note": "(configuration not stated)", "activity change, negative = viability loss": "-19.3% [at 17.3 µM] (inactive)"}
{"smiles": "Cc1ccc(Sc2cncc3sc(C(N)=O)cc23)cc1", "activity change, negative = viability loss": "-26.5% (inactive)"}
{"smiles": "COc1ccc2c(c1)O[C@H](O[C@@H]1O[C@H](CO)[C@@H](O)[C@H](O)[C@H]1O)C(=O)N2", "outcome": "inactive"}
{"smiles": "COC(=O)C1C(CC(C)=O)C=CC(O)C12Oc1cc(C)cc(O)c1C2=O", "note": "(configuration not stated)", "activity change, negative = viability loss": "-19.6% (inactive)"}
{"smiles": "CCN[C@@H]1C[C@H](N)[C@@H](O[C@H]2OC(CN)=CC[C@H]2N)[C@H](O)[C@H]1O[C@H]1OC[C@](C)(O)[C@H](NC)[C@H]1O", "Potency": "inactive"}
{"smiles": "CC1(C)O[C@@H]2C[C@H]3[C@@H]4CCC5=CC(=O)C=C[C@]5(C)[C@H]4[C@@H](O)C[C@]3(C)[C@]2(C(=O)CO)O1", "activity change, negative = viability loss": "-21.1% (inactive)"}
{"smiles": "CC(=O)c1c(C)cc(O[C@@H]2O[C@H](CO)[C@@H](O)[C@H](O)[C@H]2O)cc1O", "activity change, negative = viability loss": "-7.63% (inactive)"}
{"smiles": "CCOC(=O)c1ccc(N(C)c2csc(-c3ccccc3)n2)cc1", "outcome": "inactive"}
{"smiles": "C[C@@H]1O[C@@H](O[C@H]2[C@H](OC(=O)C34CCC5(C)C(=CCC6C7(C)CC(O)C(O[C@@H]8O[C@H](C(=O)O)[C@@H](O)[C@H](O)[C@H]8O)C(C)(C(=O)O)C7CCC65C)C3CC(C)(C)CC4O)O[C@H](C)[C@@H](O)[C@@H]2O)[C@H](O)[C@@H](O[C@@H]2OC[C@](O)(CO)[C@H]2O[C@@H]2O[C@H](CO)[C@@H](O)[C@H](O)[C@H]2O)[C@H]1O", "note": "(some centres not stated)", "activity change, negative = viability loss": "-24% [at 9.23 µM] (inactive)"}
{"smiles": "CCC1CC2C(C)=CC3CCCCC3C2(C)C2(OC(=O)C(C)(O)OC2=O)O1", "note": "(configuration not stated)", "outcome": "inactive"}
{"smiles": "CCCC1=CC2=C(CO1)C(=O)C(C)(OC(=O)c1c(C)cc(OC)cc1O)C(O)C2", "note": "(configuration not stated)", "activity change, negative = viability loss": "-12.4% [at 17.3 µM] (inactive)"}
{"smiles": "CC(=O)C1CCC2(C)C3=C(CCC12C)C1(C)CCC(=O)C(C)(C)C1CC3", "note": "(configuration not stated)", "activity change, negative = viability loss": "-9.88% (inactive)"}
{"smiles": "CC1=CC(=O)C[C@H]2[C@@H]1CC[C@@H](C)[C@]21CO[C@H](c2ccoc2)C1=O", "activity change, negative = viability loss": "-14.6% (inactive)"}
{"smiles": "CC1CCC2(C)C(CC(O)C(O)C23CO3)C1(C)CCC1=CC(=O)OC1O", "note": "(configuration not stated)", "activity change, negative = viability loss": "-28.6% (inactive)"}
{"smiles": "OC[C@H]1O[C@@H](n2cnc3c2NC=NC[C@H]3O)C[C@@H]1O", "Potency": "inactive"}
{"smiles": "O=C(NC[C@H](O)CN1CCc2ccccc2C1)c1cc(NC2COC2)ncn1", "activity change, negative = viability loss": "-22.3% (inactive)"}
{"smiles": "CC1(CCC(=O)O)C(=O)C=CC23CC4CC(OC4(C)C2O)C13", "note": "(configuration not stated)", "activity change, negative = viability loss": "-12.1% (inactive)"}
{"smiles": "CNC(=O)O[C@H]1COc2ccc(N3CCN(C4COC4)CC3)cc2[C@@H]1NC(=O)c1ccc(F)cc1", "outcome": "inactive"}
{"smiles": "COc1cc(/C=C/C(=O)OC2CC(C)=C(C(=O)O)/C2=C/CO[C@@H]2O[C@H](CO)[C@@H](O)[C@H](O)[C@H]2O)ccc1O", "note": "(some centres not stated)", "activity change, negative = viability loss": "-2.88% [at 17.3 µM] (inactive)"}
{"smiles": "O=C1CC(c2ccc([N+](=O)[O-])cc2)=NN1c1ccccc1", "activity change, negative = viability loss": "-22.9% (inactive)"}
{"smiles": "C=CC(C)(O)CO[C@@H]1O[C@H](CO)[C@@H](O)[C@H](O)[C@H]1O", "note": "(some centres not stated)", "activity change, negative = viability loss": "0.748% (inactive)"}
{"smiles": "CN1C(=O)c2ccccc2-n2c(nc3ccccc3c2=O)/C1=C/c1ccccc1", "activity change, negative = viability loss": "-6.38% (inactive)"}
{"smiles": "CC(C)C1=CCC(C)(O)C(OC2OC(CO)C(O)C(O)C2O)C1", "note": "(configuration not stated)", "activity change, negative = viability loss": "2.9% (inactive)"}
{"smiles": "O=C(/C=C/c1ccc(O)c(O)c1)OCc1ccccc1O[C@@H]1O[C@H](CO)[C@@H](O)[C@H](O)[C@H]1O", "activity change, negative = viability loss": "-15% [at 17.3 µM] (inactive)"}
